In the OligoGym collection:

The sequences below were run against LYPD3 (assay: pooled miR-30 sensor sort-seq; sequence = guide strand). Conditions: shRNA.
Note: reference of the scale not given here.

| Sequence | sensor-assay potency score (higher = more potent) |
| --- | --- |
| TCATCTGCTTTCTGCACGCAGC | -1.43 |
| TAGAAGTGGTGACAGATGTGGT | -0.342 |
| TTGAGCTTGGCGTTGCAGCGAT | -0.598 |
| TCATCCTGGACACAGCCCCGGA | -1.53 |
| TCTGCTTTCTGCACGCAGCTGT | 0.703 |
| TTGCCGTCGAAGCAGCCCTTGT | -1.63 |
| TTGTAGACATGATCGCTGGCGT | -0.346 |
| TGCACTCTCATTACCTGCCGGG | -0.389 |
| TCTTGTTCGGGGAGCATCCGTC | -0.769 |

Each sequence was assayed against LYZL6 in the same assay as above. Conditions: shRNA.

| Sequence | sensor-assay potency score (higher = more potent) |
| --- | --- |
| TAATCGTTGCACCAGTAGTGGC | -1.43 |
| TATCTTTGATATGTTGAACTTG | -0.231 |
| AACAGTGCAACCTCCATTCTAC | -0.122 |
| TTGCTTTCCACAAAAGCCAGGC | -0.197 |
| TTTAGGGCAAGAAAGCTGCTGA | -0.16 |
| TATGTTGAACTTGCTTTCCACA | -1.04 |
| CAGATCTTGACAGTCTACGTGG | -1.04 |
| TCAGCAGATCTTGACAGTCTAC | -0.859 |
| TTTGATATGTTGAACTTGCTTT | 0.0932 |
| TTGATATGTTGAACTTGCTTTC | -0.485 |
| ATCTTTGATATGTTGAACTTGC | -0.0692 |
| ATAATCGTTGCACCAGTAGTGG | -0.825 |

These sequences were tested against LZTR1 in the same assay as above. Conditions: shRNA.

| Sequence | sensor-assay potency score (higher = more potent) |
| --- | --- |
| TTAGGGTAACAGGAGAACTGGA | -0.956 |
| TACTCGACACTGTCCGAGCAGC | -1.08 |
| TATGATGTCCAGCAGCAGCTGC | -0.965 |
| TAACAGGAGAACTGGAACCTGT | -1.05 |
| TTCATCTCCAGGTTCTGCTTGC | 0.0647 |
| AATACAAACATCTTGTCCCGGC | -0.355 |
| TATTTGATCTTGTCGGTGTAGA | 0.13 |
| TAGGGTAACAGGAGAACTGGAA | 0.345 |
| TCATTGAGCATGGTCTTCCCAT | -0.632 |
| TTGGAGACCTTGGTGAACTGGT | 0.248 |
| TTTCACATCGAACCGCAGGAGG | -1.16 |

Each sequence was assayed against MACROD1 in the same assay as above. Conditions: shRNA.

| Sequence | sensor-assay potency score (higher = more potent) |
| --- | --- |
| TCCAGCTTGGTGATGTCGCTGC | -0.0855 |
| TTCAGCCTGACAAAGTCCTTGC | 0.08 |
| TGCTTGTCCTTTTTATACCTGG | -0.621 |
| AACACGCAGATGATCAGCCGGT | -0.183 |
| TTACAGCTCTGCAGGGTCCGGC | -1.02 |
| TTTCTCATTGAGCTGCTTGTCC | -0.192 |
| TCATTGAGCTGCTTGTCCTTTT | -0.672 |
| TTTCGCCTCCTTCCAGTCGGTG | -1.53 |
